This assay has as its target APOA4. As to the kind of experiment: pooled miR-30 sensor sort-seq; sequence = guide strand. The note with it: shRNA.
For TTCTTCTGCAGGTCACCTGCGT, the sensor-assay potency score (higher = more potent) is -0.176. Next, TTGAAGGTGCTGAAGAAGGAGT: -1.02.

Take TCGGCGTTCTTCTTCATCTGGA: the sensor-assay potency score (higher = more potent) was -0.527. Regarding TTCTGGTCGATCTTGGCCTTGA, the sensor-assay potency score (higher = more potent) was -0.621. TCGGAACTCCTCCACCTGCTGG registered a sensor-assay potency score (higher = more potent) of -1.28. Sequence TGAAGTAGTCCCACATCACCGT gave a sensor-assay potency score (higher = more potent) of -0.0577. Consider TTGAGCTCCTCCACGTTCTGGT, for which the sensor-assay potency score (higher = more potent) was 0.494.

In the case of TTTCTGGAGATGTTCCACGGCC, the sensor-assay potency score (higher = more potent) was -0.87. Next, TCGATCTTGGCCTTGAGCTCGT: -0.264; TTCTTCATCTGGAAGGTCAGGC: 0.31; TTCTTCTTCATCTGGAAGGTCA: -0.417.
Also: reference of the scale not given here.
